Bioassay records deposited in PubChem by The Scripps Research Institute Molecular Screening Center.
PME-1 primary: PME-1 (human) inhibition | 0.53% of 320,000 active | recombinant PME-1, FP-Rh probe fluorescence polarization | inhibition, % at 5.9 µM | Q9Y570;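 active means inhibition above the campaign mean of all compounds plus 3 SD, cut at about 26% in these data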;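 further: competitive labeling of PME-1 active site by serine hydrolase directed probe; inhibitors block probe labeling so polarization falls and inhibition rises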
LYPLA1 inh: blocks human lysophospholipase 1, a PME1 counter-screen. O75608. recombinant LYPLA1, FP-Rh probe fluorescence polarization. inhibition, % at 5.9 µM. 0.16% of 320,000 active;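 active means inhibition above the mean of all tested compounds plus 3 SD, set per campaign, cut at about 14% in these data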;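 further: inhibitors block serine hydrolase probe labeling of LYPLA1 so polarization falls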
Target sequence (O75608 whole entry, looked up): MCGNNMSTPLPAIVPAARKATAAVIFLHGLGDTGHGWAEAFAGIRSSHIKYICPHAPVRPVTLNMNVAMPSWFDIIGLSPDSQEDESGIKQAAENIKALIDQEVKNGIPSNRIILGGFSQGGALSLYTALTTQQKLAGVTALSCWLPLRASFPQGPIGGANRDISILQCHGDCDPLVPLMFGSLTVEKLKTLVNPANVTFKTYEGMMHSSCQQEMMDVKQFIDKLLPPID
PAD4 inh: PAD4 (human) enzyme inhibition; inhibition, % at 6.36 µM; Q9UM07; recombinant PAD4, RCA probe fluorescence polarization; 0.41% of 330,000 active;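 active means percent inhibition above a cutoff equal to the mean of all tested compounds plus 3 SD, cut at about 15% in these data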
GSTO1 counter: counter-screen for RBBP9 inhibitors: inhibitors of human GSTO1; P78417; recombinant GSTO1, activity-based probe fluorescence polarization; inhibition, % at 5.96 µM; 1.1% of 300,000 active;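 active means inhibition above the campaign mean inhibition plus 3 SD, cut at about 35% in these data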
Fam108B counter: Fam108B inhibition, counter-screen for RBBP9 inhibitors; 0.33% of 300,000 active; AID 1947; recombinant Fam108B, FP-Rh probe fluorescence polarization; inhibition, % at 9.51 µM;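 active means inhibition above the screen mean inhibition plus 3 SD, computed separately per campaign, cut at about 18% in these data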;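 further: inhibitors lower polarization as less probe binds the enzyme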
LYPLA2 counter: blocks human lysophospholipase 2, a PME1 counter-screen. inhibition, % at 5.9 µM. AID 2177. O95372. recombinant LYPLA2, FP-Rh probe fluorescence polarization. 0.38% of 320,000 active;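 active means inhibition above the screen-wide mean plus 3 SD, limit set per campaign, cut at about 26% in these data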
Target sequence (O95372 whole entry, looked up): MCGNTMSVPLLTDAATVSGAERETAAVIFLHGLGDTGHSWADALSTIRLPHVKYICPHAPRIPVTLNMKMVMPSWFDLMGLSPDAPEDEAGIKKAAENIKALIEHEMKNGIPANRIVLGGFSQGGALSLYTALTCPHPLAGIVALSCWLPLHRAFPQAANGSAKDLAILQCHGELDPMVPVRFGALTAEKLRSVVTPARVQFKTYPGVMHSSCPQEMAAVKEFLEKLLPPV
GSTO1 inh conf: GSTO1 (human) inhibition, confirmation; shares compounds with GSTO1 counter; recombinant GSTO1, probe fluorescence polarization; inhibition, % at 5.96 µM; 54% of 2,400 active;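 active means inhibition above the primary screen's cutoff, its mean inhibition plus 3 SD, cut at about 35% in these data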;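 further: loss of polarization as inhibitors block binding of rhodamine sulfonate ester activity probe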
Each line names hits and unclear results; the compound was inactive in the other large screens (follow-up assays come after a bar, where shown); ! = repeats disagree. Rows were chosen to be rich in hits. Some 1.7% of all compounds tested hit in one or more screens of this group.

COc1cc(CNc2ccc(N3CCCC3)cc2)ccc1OCc1ccccc1F	GSTO1 counter 46 | GSTO1 inh conf 35
O=C(CNC(=O)c1cccs1)N=Nc1c(O)[nH]c2ccc([N+](=O)[O-])cc12	GSTO1 counter 39 | GSTO1 inh conf inactive
CCOC(=O)N1CCN(C(=O)CCl)CC1	GSTO1 counter 77 | GSTO1 inh conf 92
Cc1ccc(/C=C2\SC(=S)N(CCC(=O)NNC(=O)c3cccnc3)C2=O)cc1	GSTO1 counter 39 | GSTO1 inh conf inactive
CC1(OC(=O)C2CCCC2)C(=O)C=C2C=C3CCCCN3C=C2C1=O (centres undefined)	GSTO1 counter 51.4 | GSTO1 inh conf inactive
CCCCC[n+]1ccn(C2=C([O-])c3ccccc3C(=O)/C2=N\S(=O)(=O)c2ccccc2)c1	GSTO1 counter 75 | GSTO1 inh conf 59
Cc1ccc(NC(=O)c2ccc3c(=O)n4c(nc3c2)CCCCC4)nc1	none
C=CCn1c(NC(=O)c2ccc(Br)o2)c(S(=O)(=O)c2ccccc2)c2nc3ccccc3nc21	PAD4 inh 20.2, GSTO1 counter 65.2 | GSTO1 inh conf inactive
COc1ccc(C(=O)NC(C)c2nnc(SCC(=O)Nc3nc4ccccc4s3)n2C)cc1 (centres undefined)	none
CC(Oc1ccc(Cl)cc1Cl)C(=O)NC1=NN(c2ccccc2)C(=O)C1 (centres undefined)	GSTO1 counter 39.1 | GSTO1 inh conf inactive
CCN1C(=O)C2(C(C#N)=C(N)Oc3c2c(C)nn3-c2ccccc2)c2ccccc21 (centres undefined)	GSTO1 counter 38.9 | GSTO1 inh conf inactive
O=C(CN1CCCCCC1)Nc1cc([N+](=O)[O-])ccc1Cl	GSTO1 counter 57.1 | GSTO1 inh conf inactive
COC(=O)c1ccccc1-c1ccc(/C=N/NC(N)=O)o1	none
Oc1ccc(-c2cn3c(n2)SCC3)cc1O	GSTO1 counter 53.4 | GSTO1 inh conf inactive
Nc1c(C(=O)NCc2ccc3c(c2)OCO3)c2nc3ccccc3nc2n1CCCN1CCOCC1	GSTO1 counter 50.0 | GSTO1 inh conf inactive
COc1ccc(C(=O)Nc2ccc3cn[nH]c3c2)c(OC)c1	none
CC(C)[n+]1ccn(C2=C([O-])c3ccccc3C(=O)/C2=N\S(=O)(=O)c2ccccc2)c1	GSTO1 counter 61 | GSTO1 inh conf 57
Cc1c(/C=N/Nc2nc3ccccc3[nH]2)c2ccccc2n1C	none
CC(=O)N1CCc2[nH]c3ccc(C)cc3c2C1	GSTO1 counter 53.8 | GSTO1 inh conf inactive
Nc1c(C(=O)NCc2ccco2)c2nc3ccccc3nc2n1CCc1ccc(F)cc1	PAD4 inh 37.1, GSTO1 counter 75.3 | GSTO1 inh conf 57.9
CCc1cc(=O)oc2cc(OC(C)=O)cc(OC(C)=O)c12	GSTO1 counter 47 | GSTO1 inh conf inactive
CN(CC(=O)Nc1ccccc1Cl)C(=O)C1CCN(C(=O)c2ccc(F)cc2)CC1	none (no result: GSTO1 counter, Fam108B counter)
COc1ccc(/C=C/c2nc3cc(-c4ccccc4)ccc3o2)cc1O	none
O=C(O)c1ccc(CN(c2ccccc2)S(=O)(=O)c2ccccc2)cc1	none
CC(NC(=O)c1ccncc1)c1ccccc1 (centres undefined)	none
O=C(Cn1ccc(C(F)(F)F)n1)N/N=C/c1ccc2c(c1)OCO2	none
CC1=C(C#N)C(=O)N(C2CCS(=O)(=O)C2)C(=O)/C1=C\c1ccco1 (centres undefined)	GSTO1 counter 87.3, Fam108B counter 64.6 | GSTO1 inh conf 72.7
COc1ccc(/C=C2/C(=O)N(c3ccccc3)N=C2C)cc1Br	PAD4 inh 43, GSTO1 counter 58 | GSTO1 inh conf inactive
Cc1ccc2[nH]c3c(c2c1)CCCC3NC(=O)CCl (centres undefined)	GSTO1 counter 93.4 | GSTO1 inh conf 98.9
O=C1[C@@H]2CSCN2C(=O)CN1Cc1ccc(F)cc1	none
Cc1ccc(-c2csc3nc4cc(C(=O)NC5CCC(O)CC5)ccc4c(=O)n23)cc1 (centres undefined)	GSTO1 counter 38.9 | GSTO1 inh conf inactive
CCC(C)NC(=O)NC(=O)N(C1CCCCC1)S(C)(=O)=O (centres undefined)	none
CC(=O)c1cc2c(cc1NC(=O)c1cccc(S(=O)(=O)N3CCN(C)CC3)c1)OCO2	GSTO1 counter 60.6 | GSTO1 inh conf inactive
COc1ccccc1/C=C/CN1CCNC(=O)C1CC(=O)NCCc1cnccn1 (centres undefined)	none
Oc1ccc(-c2cn3c(n2)SCC3)cc1	none
CC(NC(=O)COC(=O)c1cc(NS(=O)(=O)c2ccc(Cl)c([N+](=O)[O-])c2)ccc1O)C1CC2CCC1C2 (centres undefined)	GSTO1 counter 46.1 | GSTO1 inh conf 40.4
COc1ccc(CNC(=O)c2c(C)oc3c2C(=O)c2ccccc2C3=O)cc1	GSTO1 counter 52.7 | GSTO1 inh conf 35.4
O=C(OCC(=O)c1c[nH]c2ccccc12)c1ccc([N+](=O)[O-])s1	GSTO1 counter 45.5 | GSTO1 inh conf inactive
Cc1ccc(Cl)cc1NC(=O)CCC(=O)O	GSTO1 counter 63.7 | GSTO1 inh conf inactive
CCc1cc(=O)oc2cc(OC(=O)c3ccco3)ccc12	none
CC(C)(C)c1cc[n+](C2=C([O-])c3ccccc3C(=O)/C2=N\S(=O)(=O)c2ccccc2)cc1	GSTO1 counter 87 | GSTO1 inh conf 81
O=C(Cn1cc(CCO)nn1)N1CCNCC1	none
C=C(C)C(=O)NC1=NN(c2ccccc2)C(=O)C1	none
Cc1ccc(C(=O)c2coc3cc([N+](=O)[O-])c(O)c([N+](=O)[O-])c23)cc1	GSTO1 counter 37.6 | GSTO1 inh conf inactive
Cc1c(NC(=O)c2cccc(NS(C)(=O)=O)c2)c(=O)n(-c2ccccc2)n1C	none
C/C(=C/c1oc2ccc(O)cc2c1[N+](=O)[O-])N(C)C	GSTO1 counter 51 | GSTO1 inh conf inactive
Oc1ccc(/C=N/N=C(c2ccccc2)c2ccccc2)c(O)c1O	GSTO1 counter 53.9 | GSTO1 inh conf inactive
CO[C@H]1C=CO[C@@]2(C)Oc3c(C)c(O)c4c(O)c(c(C=NN5CCN(C)CC5)c(O)c4c3C2=O)NC(=O)C(C)=CC=C[C@H](C)[C@H](O)[C@@H](C)[C@@H](O)[C@@H](C)[C@H](OC(C)=O)[C@@H]1C	GSTO1 counter 77 | GSTO1 inh conf 70
O=C1CSc2ccc(S(=O)(=O)CCC(=O)NC3CCCCC3)cc2N1	GSTO1 counter 53.0 | GSTO1 inh conf inactive
N#Cc1c(-c2ccccc2)nc(SCC(=O)Nc2ccccc2)[nH]c1=O	none
C/C(=N\Nc1cccc2cccnc12)c1ccc[nH]1	GSTO1 counter 47 | GSTO1 inh conf inactive
Cc1cc(NC(=O)CC(C)C)c(=O)n(Cc2ccccc2F)c1	none
COc1ccc(S(=O)(=O)n2ccnc2C)c(C)c1C	none
CCc1cc[n+](-c2nc3ccccc3nc2[N-]S(=O)(=O)c2ccc(Br)s2)cc1	none
